{"source": "PubChem BioAssay"}
{"system": "Fibrinogen (Alexa647-labelled)", "assay": "Alexa647-fibrinogen binding to printed small molecules – biochemical, small-molecule microarray, 635/667 nm fluorescence, artefact control for SMM control-protein annotation, profiling panel (AID 1131);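 note: z-score merges 667 nm fluorescence with per-spot signal-to-noise over triplicate slides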", "settings": "fibrinogen-A647 binding fluorescence, higher = more signal"}
{"smiles": "COC(=O)[C@@]1(Cc2ccc(F)cc2)[C@H]2c3cc(C(=O)N(C)C)n(CCc4ccccn4)c3C[C@H]2CN1C(=O)c1ccccc1", "composite z-score": 0.0039}
{"smiles": "Cc1ccc(S[C@]2(C(=O)NC3CC3)CC(=O)N(Cc3ccccc3)[C@@H]2c2ccc(CO)cc2)cc1", "composite z-score": -0.816}
{"smiles": "O=C1C2C=CC(C(O)c3ccc(F)cc3)N(Nc3ccccc3)C2C(=O)N1c1ccccc1", "note": "(centres undefined)", "composite z-score": 0.266}
{"smiles": "Cc1cc(C)c(C(O)C2C=CC3C(=O)N(C)C(=O)C3N2Nc2ccccc2)c(C)c1", "note": "(centres undefined)", "composite z-score": 0.992}
{"smiles": "[N-]=[N+]=NCc1ccccc1C[C@]1(C(=O)NCCN2CCOCC2)N=C(c2ccc(OCCCO)cc2)O[C@H]1c1ccccc1N=[N+]=[N-]", "composite z-score": 0.989}
{"smiles": "O=C(OCCF)C1=CCC(c2cccc(Cl)c2)O1", "note": "(centres undefined)", "composite z-score": -0.137}
{"smiles": "[N-]=[N+]=NCc1ccccc1C[C@]1(C(=O)NCC(O)CO)N=C(c2ccc(OCCCO)cc2)O[C@H]1c1ccccc1N=[N+]=[N-]", "note": "(some centres undefined)", "composite z-score": 0.188}
{"smiles": "COCC1=C2[C@@H](CCc3ccccc3)OB(O)C[C@@H]2[C@@H]2C(=O)N(Cc3ccccc3)C(=O)[C@@H]2C1", "composite z-score": 1}
{"smiles": "[N-]=[N+]=Nc1ccccc1[C@H]1OC(c2ccc(OCCCO)cc2)=N[C@@]1(CCS(=O)(=O)c1ccccc1)C(=O)O", "composite z-score": 0.773}
{"target": "Follistatin (Homo sapiens) (UniProt P19883)", "sequence (P19883 whole entry, looked up)": "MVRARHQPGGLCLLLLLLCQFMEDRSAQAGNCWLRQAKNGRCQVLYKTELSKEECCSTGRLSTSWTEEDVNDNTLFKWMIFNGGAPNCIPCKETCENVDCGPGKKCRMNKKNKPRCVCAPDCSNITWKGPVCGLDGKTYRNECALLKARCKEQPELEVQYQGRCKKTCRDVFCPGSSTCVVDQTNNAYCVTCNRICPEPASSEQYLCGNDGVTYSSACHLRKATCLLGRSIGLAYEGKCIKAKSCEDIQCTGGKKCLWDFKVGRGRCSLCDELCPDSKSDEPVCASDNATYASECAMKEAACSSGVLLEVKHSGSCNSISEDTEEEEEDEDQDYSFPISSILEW", "assay": "FST protein binding to printed compounds – biochemical, small-molecule microarray, 635/667 nm fluorescence, primary screen (AID 1132)", "settings": "635 nm fluorescence, higher = more signal"}
{"smiles": "COCC(=C=CC[C@@H](O)c1ccc(CO)o1)CCO", "composite z-score": 1.24}
{"smiles": "CC(C)N1C(=O)c2ccccc2[C@@H](C(=O)NCCCN(C)C)[C@@H]1c1ccc(CO)cc1", "composite z-score": -0.631}
{"smiles": "C=C[C@@H](COC(C)=O)N(Cc1ccc([N+](=O)[O-])cc1)S(=O)(=O)c1ccc(Br)cc1", "composite z-score": 0.631}
{"smiles": "CC(C)C(=C=CC[C@@H](O)c1ccccc1OCCO)C[C@@H](O)c1ccccn1", "composite z-score": 0.6}
{"smiles": "C=CCNC(=O)[C@@H]1[C@H]2C(=O)O[C@H](c3ccccc3)[C@H](c3ccccc3)N2[C@H](c2ccc(O)cc2)[C@@]12C(=O)N(C(=O)OCCOC)c1ccccc12", "composite z-score": 0.714}
{"smiles": "CC(C)(C)OC(=O)CC[C@@]1(C(=O)NCCN2CCOCC2)N=C(c2ccc(OCCCO)cc2)O[C@@H]1c1ccccc1", "composite z-score": 1.28}
{"smiles": "N#Cc1ccc(NN2C(C(O)C3CCCCC3)C=CC3C(=O)N(c4ccccc4)C(=O)C32)cc1", "note": "(centres undefined)", "composite z-score": 1.27}
{"smiles": "C=CCN1C(=O)[C@]2(O[C@H](CCO)[C@@H]([Si](C)(C)c3ccc(OC)cc3)[C@@H]2C)c2cc(NC(=O)[C@H](C)O)ccc21", "composite z-score": 0.222}
{"smiles": "O=C1O[C@H](c2ccccc2)[C@H](c2ccccc2)N2[C@H]1[C@@H](C(=O)N1CCN(c3ncccn3)CC1)[C@]1(C(=O)Nc3ccccc31)[C@H]2c1ccc(OCCO)cc1", "composite z-score": 1.34}
{"smiles": "O=C1OCCC/C=C\\[C@H]2OC34C=CCN(Cn5nnc6ccccc65)C(=O)[C@H]3N(CCCCCO)C(=O)[C@@H]4C12", "note": "(some centres undefined)", "composite z-score": -0.31}
{"smiles": "COc1cc2c(cc1OC)CN(C(=O)[C@@H]1[C@H]3C(=O)O[C@H](c4ccccc4)[C@H](c4ccccc4)N3[C@H](c3ccccc3OCCO)[C@@]13C(=O)Nc1ccc(C#CCNC(N)=O)cc13)CC2", "composite z-score": 0.741}
{"smiles": "COC(=O)[C@@]1(Cc2ccccc2)[C@H]2c3cc(C(=O)N4CCCC4)n(C)c3C[C@H]2CN1C(=O)c1ccccc1", "composite z-score": 0.725}
{"smiles": "O=C1O[C@H](c2ccccc2)[C@H](c2ccccc2)N2[C@H]1[C@@H](C(=O)Nc1nc3ccccc3s1)[C@]1(C(=O)Nc3ccccc31)[C@H]2c1ccc(O)cc1", "composite z-score": 1.32}
{"smiles": "CCN(CC)c1ccc(N2CC=CC34O[C@@H]5C=CCCOC(=O)C5[C@H]3C(=O)N(CCCCCO)[C@@H]4C2=O)cc1", "note": "(some centres undefined)", "composite z-score": -0.0495}
{"smiles": "COCCOC(=O)N1C(=O)[C@@]2(c3cc(C#CCC(C(=O)OC)C(=O)OC)ccc31)[C@H](c1ccc(O)cc1)N1[C@H](c3ccccc3)[C@H](c3ccccc3)OC(=O)[C@H]1[C@@H]2C(N)=O", "composite z-score": 0.857}
{"smiles": "NC(=O)NCC#Cc1ccc2c(c1)[C@]1(C(=O)N2)[C@H](C(=O)N2CCCCCCC2)[C@H]2C(=O)O[C@H](c3ccccc3)[C@H](c3ccccc3)N2[C@@H]1c1ccc(OCCO)cc1", "composite z-score": 1.47}
{"smiles": "CC(C)N1CC=CC23O[C@@H]4C=CCOC(=O)[C@@H]4[C@H]2C(=O)N(CCO)[C@@H]3C1=O", "note": "(some centres undefined)", "composite z-score": -0.22}
{"smiles": "COc1ccc(CCNC(=O)[C@@]2(c3ccc([N+](=O)[O-])cc3)CC(=O)N(CC34CC5CC(CC(C5)C3)C4)[C@@H]2c2ccc(CO)cc2)cc1", "composite z-score": 1.41}
{"smiles": "COCCOC(=O)N1C(=O)[C@@]2(c3ccccc31)[C@H](C(=O)NC[C@H](O)c1ccccc1)[C@H]1C(=O)O[C@H](c3ccccc3)[C@H](c3ccccc3)N1[C@@H]2c1ccc(OCCO)cc1", "composite z-score": 1.47}
{"smiles": "COc1ccc(C(O)C2C=CC3C(=O)NC(=O)C3N2Nc2ccccn2)cc1OCc1ccccc1", "note": "(centres undefined)", "composite z-score": -0.101}
{"smiles": "COCCOC(=O)N1C(=O)[C@@]2(c3cc(C#CC4=CCCCC4)ccc31)[C@H](C(=O)NC[C@H](O)c1ccccc1)[C@H]1C(=O)O[C@H](c3ccccc3)[C@H](c3ccccc3)N1[C@@H]2c1ccc(O)cc1", "composite z-score": 1.32}
{"smiles": "COc1ccc([Si](C)(C)[C@@H]2[C@@H](CCn3cc([C@H](O)c4ccccc4)nn3)O[C@]3(C(=O)N(Cc4ccc(N5C(=O)c6cccc7cccc5c67)cc4)c4ccccc43)[C@H]2C)cc1", "composite z-score": -0.7}
{"smiles": "[N-]=[N+]=NCc1ccccc1C[C@]1(C(=O)O)N=C(c2ccc(OCCCO)cc2)O[C@H]1c1ccccc1CN=[N+]=[N-]", "composite z-score": 0.879}
{"smiles": "CC(C)NC(=O)[C@@H]1c2ccccc2C(=O)N(Cc2ccccc2)[C@H]1c1ccc(CO)cc1", "composite z-score": -0.797}
{"smiles": "COCCOC(=O)N1C(=O)[C@@]2(c3cc(C#CCNC(N)=O)ccc31)[C@H](c1ccccc1OCCO)N1[C@H](c3ccccc3)[C@H](c3ccccc3)OC(=O)[C@H]1[C@@H]2C(N)=O", "composite z-score": 1.25}
{"smiles": "O=C1C2C=CC(C(O)c3ccc(B(O)O)cc3)N(Nc3ccccc3)C2C(=O)N1c1ccccc1", "note": "(centres undefined)", "composite z-score": 0.0669}
{"smiles": "COC(=O)[C@@]1(Cc2ccc(F)cc2)[C@H]2c3cc(C(=O)N(C)C)n(CCc4ccccn4)c3C[C@H]2CN1C(=O)c1ccccc1", "composite z-score": 0.78}
{"smiles": "Cc1ccc(S[C@]2(C(=O)NC3CC3)CC(=O)N(Cc3ccccc3)[C@@H]2c2ccc(CO)cc2)cc1", "composite z-score": -0.432}
{"smiles": "O=C1C2C=CC(C(O)c3ccc(F)cc3)N(Nc3ccccc3)C2C(=O)N1c1ccccc1", "note": "(centres undefined)", "composite z-score": -0.143}
{"smiles": "Cc1cc(C)c(C(O)C2C=CC3C(=O)N(C)C(=O)C3N2Nc2ccccc2)c(C)c1", "note": "(centres undefined)", "composite z-score": 0.72}
{"smiles": "[N-]=[N+]=NCc1ccccc1C[C@]1(C(=O)NCCN2CCOCC2)N=C(c2ccc(OCCCO)cc2)O[C@H]1c1ccccc1N=[N+]=[N-]", "composite z-score": 0.714}
{"smiles": "O=C(OCCF)C1=CCC(c2cccc(Cl)c2)O1", "note": "(centres undefined)", "composite z-score": 0.134}
{"smiles": "[N-]=[N+]=NCc1ccccc1C[C@]1(C(=O)NCC(O)CO)N=C(c2ccc(OCCCO)cc2)O[C@H]1c1ccccc1N=[N+]=[N-]", "note": "(some centres undefined)", "composite z-score": -0.181}
{"smiles": "COCC1=C2[C@@H](CCc3ccccc3)OB(O)C[C@@H]2[C@@H]2C(=O)N(Cc3ccccc3)C(=O)[C@@H]2C1", "composite z-score": 0.193}
{"smiles": "[N-]=[N+]=Nc1ccccc1[C@H]1OC(c2ccc(OCCCO)cc2)=N[C@@]1(CCS(=O)(=O)c1ccccc1)C(=O)O", "composite z-score": 0.395}
